Screens as filed in PubChem BioAssay.
Only some compounds are listed: those with a hit (about 17% of all), similar ones and a draw of the others.
ClpP mod – qHTS Assay for Activators of ClpP; 340,000 compounds, 1.9% hits; purified B. subtilis ClpP, FRET peptide cleavage, 20 min; ATP-dependent Clp protease proteolytic subunit (Bacillus subtilis (strain 168)), P80244; Potency, µM (highest dose often 57.5 µM), without a hit: at the highest dose activity change, negative = active; active = well fitted falling curve with a large enough effect; inconclusive = small, poorly fitted or top-dose-only effect; inactive = no such curve, though single readings can be large or run the other way; also: the source files actives as falling curves though it sought activators and does not explain the sign; nearly all actives have a fitted effect of over 65% in size
Target sequence (P80244 whole entry, looked up): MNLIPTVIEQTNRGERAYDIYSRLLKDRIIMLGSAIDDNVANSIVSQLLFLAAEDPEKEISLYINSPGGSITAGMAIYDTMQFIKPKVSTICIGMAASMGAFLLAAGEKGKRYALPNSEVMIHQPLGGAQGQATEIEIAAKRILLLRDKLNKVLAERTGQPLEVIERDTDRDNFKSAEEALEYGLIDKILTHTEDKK
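ClpP 10 microg/mL final, pH 8 Tris/KCl buffer with BSA, glycerol, Tween-20; compound pinned in; FRET-FV substrate; RT 20 min; Ex320/Em430; ΔFRET vs ADEP 5.8 microM, DMSO, no enzyme.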
DT40 TDP1 no CPT – qHTS for Inhibitors of human tyrosyl-DNA phosphodiesterase 1 (TDP1): qHTS in cells in absence of CPT | DT40 Tdp1-/- hTDP1 cells, no CPT, ATP luminescence, 48 h | Potency, µM (doses to about 46.2 µM), for the others: at the top dose activity change, negative = growth inhibition, actives largely listed as inhibitors | 420,000 compounds, 15% hits; also: % is scaled to controls: 0 for no effect and ±100 for the full control effect; nearly all actives have a fitted effect of over 55% in size
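Stably hTDP1-transfected Tdp1-null chicken DT40 cells were treated with library compounds minus camptothecin and grown for at least 48 hr at 37 °C, after which cellular ATP was quantified by luminescence.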
TDP1 inh – TDP1 (human) enzyme inhibition; recombinant TDP1, AlphaScreen DNA substrate cleavage; Potency, µM (top dose mostly 130 µM), for the others: at the highest dose activity change, negative = inhibition, actives largely listed as inhibitors; 350,000 compounds, 0.28% hits; AID 485290; also: % is scaled to controls: 0 for no effect and ±100 for the full control effect; nearly all actives have a fitted effect of over 40% in size
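Steps: enzyme plus compound, 15 min RT; add biotin/phosphotyrosine-FITC oligonucleotide (15 nM final), react 5 min; add donor/acceptor beads (10 ug/ml final), 10 min; read AlphaScreen. Tdp1 at 1 nM final.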
TDP1 cell CPT – DT40-hTDP1 cell growth loss with CPT; chicken DT40 Tdp1-/-;hTDP1 cells + 20 nM CPT, ATP luminescence, 48 h; Potency, µM (highest dose often 46.2 µM), for inactives: at the highest dose activity change, negative = growth inhibition, hits mostly inhibitors; 420,000 compounds, 12% hits; AID 686979; also: % is scaled to controls: 0 for no effect and ±100 for the full control effect; nearly all actives have a fitted effect of over 55% in size
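Cell growth measured by CellTiter-Glo luminescence after a minimum 48 h, 37 C compound exposure with 20 nM CPT in Tdp1-knockout DT40 cells stably expressing hTDP1, seeded 400/well; qHTS titration format.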
ClpP validation – validation of B. subtilis ClpP protease hits (inhibitors) | AID 743245 | shares compounds with ClpP mod | purified B. subtilis ClpP, FRET-FV substrate cleavage, 20 min | 470 compounds, 40% hits | Potency, µM (series often up to 57.5 µM), for inactives: at the highest dose activity change, negative = inhibition, most hits filed as inhibitors; also: % is scaled to controls: 0 for no effect and ±100 for the full control effect; nearly all actives have a fitted effect of over 70% in size
Starred values were filed as active, the others as inactive; [ ] = another dose, or the depositor's remark. Unless noted, calls follow the shape of the dose curve; as a rule, active = well fitted curve in the direction sought with a large enough effect; inconclusive = small, poorly fitted or top-dose-only effect, or another doubt; inactive = no such curve, though single readings can be large; an effect the other way counts as inactive or inconclusive. Potency is read from the fitted curve at half-maximal effect.

How did CCN(CC)S(=O)(=O)c1cccc(NC(=O)c2ccc(SC)cc2OC)c1 do in these assays?
ClpP mod: 1%; DT40 TDP1 no CPT: 7.3µM*; TDP1 inh: 7%; TDP1 cell CPT: 26µM*

What do the screens show for `CC12CCC(=O)N1C(C(=O)NNC(=O)COc1ccc(Br)cc1)CS2` (centres undefined)?
ClpP mod: 4%; DT40 TDP1 no CPT: -20%; TDP1 cell CPT: 1%

How did CCOc1ccc2c(c1)[C@@H]1C=CC[C@@H]1[C@H](c1ccccc1Cl)N2 do in these assays?
ClpP mod: -7%; DT40 TDP1 no CPT: -16%; TDP1 cell CPT: -4%

How did Cc1cc(C)c(Cn2c(=O)n(-c3ccccc3Cl)c(=O)c3c(C)c(C(=O)N(C)C)sc32)c(C)c1 do in these assays?
ClpP mod: 1%; DT40 TDP1 no CPT: -2%; TDP1 inh: 0%; TDP1 cell CPT: -5%

What do the screens show for `CCCCn1c(C(C)NC(=O)COC)nc2ccccc21` (centres undefined)?
ClpP mod: -2%; DT40 TDP1 no CPT: inconclusive; TDP1 inh: 4%; TDP1 cell CPT: inconclusive

How did CCCC(=O)Nc1ccc2oc(-c3ccc(OC)c(Br)c3)nc2c1 do in these assays?
ClpP mod: 8.9µM*; DT40 TDP1 no CPT: -20%; TDP1 inh: 10%; TDP1 cell CPT: inconclusive; ClpP validation: 24µM*

Results for COc1ccc(NC(=O)c2sc3ncnc(N4CCN(c5ccccn5)CC4)c3c2C)cc1Cl ?
ClpP mod: -15%; DT40 TDP1 no CPT: 5.8µM*; TDP1 inh: 2%; TDP1 cell CPT: 21µM*

What do the screens show for `c1cncc(-c2nnc(-c3ccco3)o2)c1`?
ClpP mod: 3.5µM*; DT40 TDP1 no CPT: 5%; TDP1 inh: -2%; TDP1 cell CPT: 7%; ClpP validation: 24µM*

Results for CCS(=O)(=O)N1Cc2ccccc2CC1C(=O)N(C)Cc1ccc(OC)c(F)c1 (centres undefined) ?
DT40 TDP1 no CPT: inconclusive; TDP1 inh: 12%; TDP1 cell CPT: -29%

Results for CCCN1CCN(CCCNC(=O)Cn2nc(C)n3c(cc4c(OC)cccc43)c2=O)CC1 ?
ClpP mod: 4.5µM*; DT40 TDP1 no CPT: 0%; TDP1 inh: 4%; TDP1 cell CPT: 8%; ClpP validation: 3.9µM*

What do the screens show for `O=C(OCc1ccccc1)N1CCC2CC1c1cc(N3CCCCC3)ccc12` (centres undefined)?
ClpP mod: -10%; DT40 TDP1 no CPT: inconclusive; TDP1 cell CPT: inconclusive

Results for O=C1C(c2ccccc2)c2ccccc2N1Cc1ccccc1 (centres undefined) ?
DT40 TDP1 no CPT: -30%; TDP1 cell CPT: -11%

Results for COCCN(C(=O)CSc1nnc(-c2ccccc2F)o1)c1c(N)n(Cc2ccccc2)c(=O)[nH]c1=O ?
ClpP mod: -1%; DT40 TDP1 no CPT: 1%; TDP1 cell CPT: 0%

What do the screens show for `CCC1CCCCN1CCCNC(=O)c1cn(CC)c2ccc(S(=O)(=O)N3CCc4ccccc4C3)cc2c1=O` (centres undefined)?
DT40 TDP1 no CPT: inconclusive; TDP1 inh: 5%; TDP1 cell CPT: inconclusive

Results for CC1=C(c2ccc(C)cc2)S(=O)(=O)N(Cc2ccc(C(=O)NCc3ccccc3)cc2)C1=O ?
ClpP mod: 5µM*; DT40 TDP1 no CPT: inconclusive; TDP1 inh: 8%; TDP1 cell CPT: inconclusive; ClpP validation: -2%

What do the screens show for `CC(C)CCNc1ncnc2c1nnn2Cc1ccccc1Cl`?
ClpP mod: 10µM*; DT40 TDP1 no CPT: -12%; TDP1 inh: 4%; TDP1 cell CPT: -15%; ClpP validation: -2%

How did Nc1c(C(=O)Nc2cccc(Cl)c2Cl)sc2nc(-c3cccnc3)ccc12 do in these assays?
ClpP mod: 4µM*; DT40 TDP1 no CPT: inconclusive; TDP1 inh: 1%; TDP1 cell CPT: inconclusive; ClpP validation: 0%

How did COc1ccccc1S(=O)(=O)N(C)C[C@@H]1OCc2cnnn2CCCC(=O)N([C@@H](C)CO)C[C@H]1C do in these assays?
ClpP mod: -2%; DT40 TDP1 no CPT: 3%; TDP1 cell CPT: 0%

How did CC(C)c1ccc(C(=O)NNC(=O)C2C3CCC(C3)C2C(=O)O)cc1 (centres undefined) do in these assays?
TDP1 inh: -7%

How did Cc1ccsc1/C=N/NC(=O)c1c[nH]c2ccccc12 do in these assays?
ClpP mod: 0%; DT40 TDP1 no CPT: inconclusive; TDP1 inh: 3%; TDP1 cell CPT: inconclusive

What do the screens show for `COc1ccc(-c2ccc(-c3nnc(Cc4ccc(OC)c(OC)c4)o3)cc2)cc1`?
ClpP mod: 2µM*; DT40 TDP1 no CPT: 1%; TDP1 inh: 10%; TDP1 cell CPT: -13%; ClpP validation: inconclusive

How did CC1=C(C#N)C(NC(=O)c2ccccc2)(C(F)(F)F)C(=O)N1 (centres undefined) do in these assays?
ClpP mod: -2%; DT40 TDP1 no CPT: -3%; TDP1 inh: 2%; TDP1 cell CPT: -16%

How did CCC(c1nnnn1C1CCCC1)N1CCN(C/C=C/c2ccccc2)CC1 (centres undefined) do in these assays?
ClpP mod: 1%; DT40 TDP1 no CPT: inconclusive; TDP1 cell CPT: inconclusive

Results for COc1ccc(OC)c(S(=O)(=O)NC2CC(=O)N(c3ccc(C)c(C)c3)C2)c1 (centres undefined) ?
ClpP mod: -1%; DT40 TDP1 no CPT: -24%; TDP1 cell CPT: -25%

Results for Cc1ccc(S(=O)(=O)N2CCN(C(=O)CN3CCCSc4ccccc43)CC2)cc1 ?
ClpP mod: 40%; DT40 TDP1 no CPT: inconclusive; TDP1 inh: 1%[56.1 µM]; TDP1 cell CPT: inconclusive; ClpP validation: -3%

How did CN(CC(=O)NCC(=O)Nc1ccc(F)cc1)C1CCS(=O)(=O)C1 (centres undefined) do in these assays?
ClpP mod: -1%; DT40 TDP1 no CPT: -3%; TDP1 inh: 1%; TDP1 cell CPT: 3%

How did CCn1cc(/C=C(\NC(=O)c2ccccc2F)C(=O)N2CCN(C)CC2)c2ccccc21 do in these assays?
ClpP mod: -2%; DT40 TDP1 no CPT: -29%; TDP1 cell CPT: inconclusive

Results for Cc1cn([C@H]2C[C@H](O)[C@@H](CCC(=O)NCCc3cccs3)O2)c(=O)[nH]c1=O ?
ClpP mod: 0%; DT40 TDP1 no CPT: 25%; TDP1 cell CPT: 12%

Results for O=C(NCc1ccccc1F)c1ccc(CSc2nc3cccnc3n2Cc2ccccc2)cc1 ?
ClpP mod: 0%; DT40 TDP1 no CPT: -8%; TDP1 inh: 1%; TDP1 cell CPT: -2%
